From PubChem BioAssay
“And” between values parts separate entries of the source, which are not always exact repeats. Equal values may be shown once. Values without a mark were called inactive. How the calls were made is not given here.

Tested on: Botulinum neurotoxin type F light chain protease (Clostridium botulinum)
Experiment: Clostridium botulinum type F light chain protease inhibitors, microsphere substrate cleavage, validation (AID 588459)
Conditions: multiplex microsphere protease substrate cleavage assay, flow cytometry; at 10 µM; hits give high values

Going from `Cc1ccc(S(=O)(=O)Oc2ccccc2/C=N/N=C(N)N)cc1` to `CC(CCc1ccccc1)NCC(O)c1ccc(O)c(C(N)=O)c1` (stereo unspecified), the inhibition falls from 0.8% to -1%.

Compared with `CC(=O)CCc1c(C)c2cccc(C)c2[nH]c1=O`, `COC(=O)c1ccc(COc2ccc3c(C)c(C)c(=O)oc3c2C)o1` is lower in inhibition: 4.3% for the first, 1.9% for the second.

Going from `CN1CCCC(OC(=O)c2ccc3c(c2)OCCO3)C1` (stereo unspecified) to `CN1CCCN=C1COC(=O)C(O)(c1ccccc1)C1CCCCC1` (stereo unspecified), the inhibition falls from 1% to -1.4%.

Going from `NNC(=O)c1ccncc1` to `NC(=O)c1cccnc1`, the inhibition rises from 1.1% to 1.8%.

Going from `CC(=O)N(C(C)=O)c1nc2nc(C)cc(C)n2n1` to `CC(C)Cc1ccc(C(C)C(=O)Nc2ccc(O)cc2)cc1` (stereo unspecified), the inhibition falls from 5.2% to -3.6%.

First: O=c1ccn([C@@H]2O[C@H](CO)[C@@H](O)[C@H]2O)c(=O)[nH]1
Second: NC[C@H]1O[C@H](O[C@H]2[C@H](O)[C@@H](O[C@H]3O[C@H](CO)[C@@H](O)[C@H](N)[C@H]3O)[C@H](N)C[C@@H]2N)[C@H](N)C[C@@H]1O
The inhibition of the first is lower: 0.8% for the first, 3.4% for the second.

Compared with `CCN1CCN(C(=S)c2ccc(OC)cc2)CC1`, `Cc1ccc(C(=O)NC(=S)NCCCN2CCOCC2)cc1` is higher in inhibition: 2.2% for the first, 3.6% for the second.

Going from `O=C1Cc2ccccc2C(c2ccccc2)N1` (stereo unspecified) to `CC/C(=C(\c1ccc(O)cc1)c1ccc(OCCN(C)C)cc1)c1ccccc1`, the inhibition rises from -0.1% to 2.7%.

First: CCC(C)NCCOCCOc1ccc(Cl)c2ccccc12 (stereo unspecified)
Second: COc1cc(C(=O)NCCc2c[nH]c3ccccc23)ccc1OCc1c(C)noc1C
The inhibition of the first is lower: -2.3% for the first, 3.6% for the second.

With `CCN(CC)C(=O)N1CCN(C)CC1` the inhibition was -3.4%.

With `NCCc1cnc[nH]1` the inhibition was 0.7% and 3.1%.

Target: Botulinum neurotoxin type A (Clostridium botulinum) (UniProt P0DPI0)
Sequence (P0DPI0 whole entry, looked up): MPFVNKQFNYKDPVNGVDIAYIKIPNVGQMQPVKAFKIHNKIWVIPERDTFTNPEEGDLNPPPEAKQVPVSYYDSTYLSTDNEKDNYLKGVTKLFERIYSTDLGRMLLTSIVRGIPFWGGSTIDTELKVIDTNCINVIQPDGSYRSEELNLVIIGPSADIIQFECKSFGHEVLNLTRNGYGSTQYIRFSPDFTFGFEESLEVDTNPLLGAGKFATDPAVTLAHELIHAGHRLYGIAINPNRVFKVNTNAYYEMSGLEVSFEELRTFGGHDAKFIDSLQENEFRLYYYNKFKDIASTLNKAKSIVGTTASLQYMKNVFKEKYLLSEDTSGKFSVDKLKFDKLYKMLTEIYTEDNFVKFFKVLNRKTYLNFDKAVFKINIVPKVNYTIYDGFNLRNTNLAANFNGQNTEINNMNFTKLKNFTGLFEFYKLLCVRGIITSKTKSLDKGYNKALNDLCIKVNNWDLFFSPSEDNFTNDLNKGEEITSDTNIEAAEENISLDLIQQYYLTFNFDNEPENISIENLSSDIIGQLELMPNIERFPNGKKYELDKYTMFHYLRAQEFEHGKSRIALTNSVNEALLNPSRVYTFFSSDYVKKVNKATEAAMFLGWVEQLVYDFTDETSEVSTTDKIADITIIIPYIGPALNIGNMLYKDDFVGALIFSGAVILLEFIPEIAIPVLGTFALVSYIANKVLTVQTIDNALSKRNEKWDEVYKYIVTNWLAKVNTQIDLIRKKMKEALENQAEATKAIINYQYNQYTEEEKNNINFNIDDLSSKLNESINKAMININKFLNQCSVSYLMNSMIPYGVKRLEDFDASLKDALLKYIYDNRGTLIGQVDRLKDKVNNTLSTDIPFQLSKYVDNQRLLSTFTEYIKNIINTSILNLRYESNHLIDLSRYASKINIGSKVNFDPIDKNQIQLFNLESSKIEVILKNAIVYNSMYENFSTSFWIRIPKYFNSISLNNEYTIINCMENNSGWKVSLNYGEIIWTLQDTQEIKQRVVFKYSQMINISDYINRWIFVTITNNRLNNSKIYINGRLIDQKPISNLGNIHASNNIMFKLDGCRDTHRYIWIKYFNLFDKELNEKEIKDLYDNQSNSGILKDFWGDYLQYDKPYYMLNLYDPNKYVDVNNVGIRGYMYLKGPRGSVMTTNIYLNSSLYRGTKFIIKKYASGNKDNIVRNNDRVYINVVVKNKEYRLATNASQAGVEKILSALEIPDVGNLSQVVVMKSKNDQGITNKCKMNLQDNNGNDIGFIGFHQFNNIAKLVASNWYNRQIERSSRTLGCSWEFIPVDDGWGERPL
Experiment: BoNT/A light chain protease inhibitors, biochemical, multiplex microsphere flow cytometry, validation set (AID 588460)
Conditions: at 10 µM, hits give high values

`NC(N)=N/N=C/c1cccc(Cl)c1Cl` and `Cc1ccc(S(=O)(=O)Oc2ccccc2/C=N/N=C(N)N)cc1` are the same in inhibition: 1.3% for the first, 1.3% for the second.

First: O=C(NCCc1c[nH]c2ccccc12)OCCSS(=O)(=O)O
Second: O=C(OCCNC(=O)c1ccc2ccccc2n1)c1ccc(F)cc1
The inhibition of the first is higher: -0.2% for the first, -0.7% for the second.

Going from `COc1ccc2cc[nH]c2c1` to `COc1cccc(N2CC34C=CC(O3)C(C(=O)O)C4C2=O)c1` (stereo unspecified), the inhibition rises from -0.4% to 0.3%.

Going from `c1ccc(Cn2ncc3c(Nc4ccccc4)ncnc32)cc1` to `O=C1Cc2ccccc2C(c2ccccc2)N1` (stereo unspecified), the inhibition rises from -1.4% to -0.3%.

Going from `NC(N)=NC(N)=Nc1ccc2ccccc2c1` to `CC(CCc1ccccc1)NCC(O)c1ccc(O)c(C(N)=O)c1` (stereo unspecified), the inhibition falls from 1% to -1.4%.

First: CN1C(=O)NC(c2ccc(O)cc2)C2=C1CN(c1cccc3ccccc13)C2=O (stereo unspecified)
Second: COc1ccc(OC)c(C(=O)c2coc3ccc(O)cc23)c1
The inhibition of the first is higher: -1% for the first, -1.6% for the second.

Compared with `CC(=O)c1ccc(CCCCCCCCCC(=O)O)s1`, `CC(=O)CCc1c(C)c2cccc(C)c2[nH]c1=O` is higher in inhibition: 0.3% for the first, 0.8% for the second.

Compared with `Cc1cc(O)c2/c(=N\N)c(-c3csc(C)n3)coc2c1`, `CC[n+]1c(C)sc2cc(C)ccc21` is higher in inhibition: -1% for the first, 1.9% for the second.

First: CC[N+]1(C)CC2CCC(C)(C1)C2(C)C (stereo unspecified)
Second: CC(C)CCC1(CCNC(C)c2cccs2)CCOC(C)(C)C1 (stereo unspecified)
The inhibition of the first is higher: -0.5% for the first, -0.9% for the second.

Going from `C#CCN(C)CCCOc1ccc(Cl)cc1Cl` to `Oc1ccc(Cl)cc1Cc1cc(Cl)ccc1O`, the inhibition rises from -1.4% to 4.5%.

Compared with `CNc1nc(N(C)C)nc(N(C)C)n1`, `CC(=O)N(C(C)=O)c1nc2nc(C)cc(C)n2n1` is lower in inhibition: 0.7% for the first, 0.6% for the second.

First: CC(C)C[C@H](NC(=O)NC(C)C)C(=O)O
Second: CC(C)CC(NC(=O)c1cccc(Cl)c1)C(=O)O (stereo unspecified)
The inhibition of the first is higher: 0% for the first, -2.6% for the second.

Going from `CN1CCCC(OC(=O)c2ccc3c(c2)OCCO3)C1` (stereo unspecified) to `Cc1ccc(C(=O)NC(=S)NCCCN2CCOCC2)cc1`, the inhibition falls from 0.8% to -1.4%.

First: NNC(=O)c1ccncc1
Second: COC(=O)c1ccc(COc2ccc3c(C)c(C)c(=O)oc3c2C)o1
The inhibition of the first is higher: -0.2% for the first, -0.8% for the second.

Compared with `O=c1ccn([C@@H]2O[C@H](CO)[C@@H](O)[C@H]2O)c(=O)[nH]1`, `CCN1CCN(C(=S)c2ccc(OC)cc2)CC1` is lower in inhibition: -0.2% for the first, -0.9% for the second.

Work on `NCCc1cnc[nH]1` yielded an inhibition of -1.5%.
